Source: PubChem (National Center for Advancing Translational Sciences (NCATS))
Pf growth 96h – P. falciparum growth inhibition at 96 hours; P. falciparum luciferase reporter growth, 96 h; Potency, µM (doses to about 28.7 µM), without a hit: at the top dose activity change, negative = inhibition, usual class: inhibitors; 6.9% of 320,000 active; AID 504834; further: on the % scale 0 is the no-effect control and ±100 the full control effect
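Cell-based qHTS: luciferase-tagged P. falciparum in erythrocytes (2% hematocrit, 0.05% parasitemia final) incubated with compounds for 96 hours, 37 C, 5% CO2; luciferase detection reagent then added and luminescence measured.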
Pf growth 48h – inhibits P. falciparum growth in the first generation, 48 h. Potency, µM (highest dose often 28.7 µM), for the others: top-dose activity change, negative = inhibition, hits mostly inhibitors. 5.9% of 310,000 active. AID 504832. P. falciparum luciferase growth in erythrocytes, 48 h; further: on the % scale 0 is the no-effect control and ±100 the full control effect
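Compounds are pin-transferred into medium, infected erythrocytes (2% hematocrit, 0.1% parasitemia final) are added, and plates sit one parasite generation at 37 C in 5% CO2. Detection reagent is then added and luminescence measured.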
SARS PLpro yeast – SARS-CoV PLP inhibition in yeast; S. cerevisiae expressing SARS-CoV PLpro, growth rescue; Potency, µM (top dose mostly 32.9 µM), for the others: at the highest dose activity, positive = growth rescue, usual class: activators; 0.19% of 330,000 active; calls by dose curve; further: 0% is about no effect; nearly all actives have a fitted effect of over 55% in size
AMA1-RON2 inh – disrupts binding of P. falciparum AMA1 to RON2. AlphaScreen AMA1-biotinylated RON2 peptide binding. Potency, µM (titrated, usually from 58.2 µM), for inactives: at the top dose activity change, negative = inhibition, usual class: inhibitors. 0.2% of 360,000 active. AID 720542;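 further: 0% = vehicle wells and -100% = peptide control; nearly all actives have a fitted effect of over 45% in size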
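AMA1 (3D7) with his tag at 25 nM final met compounds first, then biotinylated RON2 peptide at 25 nM; detection used donor plus acceptor beads, 10 µg/mL apiece, read by AlphaScreen after 30 min at room temperature.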
The depositor's hits bear a star; [ ] = remark or other dose. An excerpt weighted towards active compounds, which were near 9.4% of everything screened. Unless noted, the call rests on the fitted dose curve; in most records, active means well fitted curve in the direction sought with a large enough effect; inconclusive means small, poorly fitted or top-dose-only effect, or another doubt; inactive means no such curve, though single readings can be large; an effect the other way counts as inactive or inconclusive. Potency means the concentration at half of the fitted maximal effect.

`COc1ccc(C(=O)C[n+]2ccc3c(c2)nc(-c2ccc(OC)cc2OC)n3C)cc1` gave Pf growth 96h 4.1µM*, Pf growth 48h 12µM*, SARS PLpro yeast -1% and AMA1-RON2 inh 0%.
`NCC(O)COCCC12CC3CC(CC(C3)C1)C2` (centres undefined) gave Pf growth 96h -1%, Pf growth 48h 9%, SARS PLpro yeast -1% and AMA1-RON2 inh 13%.
COc1cc(CNCc2ccccn2)ccc1OCc1ccc(Cl)c(Cl)c1 was read as Pf growth 96h -21%, Pf growth 48h 17%[5.75 µM], SARS PLpro yeast 0% and AMA1-RON2 inh 30%.
For COc1ccc(N2CCOCC2)c(NC(=O)c2ccc(Br)o2)c1 the results were Pf growth 96h 10%, Pf growth 48h inconclusive, SARS PLpro yeast -2% and AMA1-RON2 inh -9%.
Screening Cn1c(-c2ccccc2F)cc2onc(-c3ccccc3)c2c1=O returned Pf growth 96h 170%, Pf growth 48h 84%, SARS PLpro yeast 7% and AMA1-RON2 inh -4%.
For COc1ccc(C)cc1S(=O)(=O)N1CC(C)OC(C)C1 (centres undefined) the results were Pf growth 96h 12µM*, Pf growth 48h 34%, SARS PLpro yeast 0% and AMA1-RON2 inh 2%.
For COc1ccc(S(=O)(=O)NN=C2CCCCC2)cc1 the results were Pf growth 96h 0%, Pf growth 48h 39%, SARS PLpro yeast -4% and AMA1-RON2 inh -7%.
Screening Cc1ccccc1-c1cc2nc(NCc3ccc(N(C)C)cc3)n(C)c(=O)c2s1 returned AMA1-RON2 inh 18µM*.
For O=[N+]([O-])c1ccccc1/C=C/C=N/Nc1ccc(S(=O)(=O)Nc2ccc(Cl)cc2)cc1[N+](=O)[O-] the results were Pf growth 96h -7%, Pf growth 48h 12µM*, SARS PLpro yeast 0% and AMA1-RON2 inh inconclusive.
`CCc1nnc(NC(=O)c2ccncc2)s1` gave Pf growth 96h 38%, Pf growth 48h 36%, SARS PLpro yeast -2% and AMA1-RON2 inh 15%.
`CN1C(=O)[C@@H]2C[C@@]3([C@@]45C[C@H]6C(=O)N(C)[C@@H](Cc7ccccc7)C(=O)N6[C@@H]4Nc4ccccc45)c4ccccc4N[C@H]3N2C(=O)[C@@H]1Cc1ccccc1` gave Pf growth 96h inconclusive, Pf growth 48h 12µM*, SARS PLpro yeast -6% and AMA1-RON2 inh -8%.
CC[C@@]1(O)C(=O)OCc2c1cc1n(c2=O)Cc2cc3c(NC(=O)CN)cccc3nc2-1 was read as Pf growth 96h 7.4µM*, Pf growth 48h inconclusive, SARS PLpro yeast 0% and AMA1-RON2 inh 81%.
`O=C(c1ccco1)N1CCN(C(c2ccccc2)c2nnnn2Cc2cccs2)CC1` (centres undefined) gave Pf growth 96h -11%[5.75 µM], Pf growth 48h -53%, SARS PLpro yeast 23% and AMA1-RON2 inh 0%.
For O=C1c2ccccc2C(Nc2cccnc2)N1Cc1ccccc1 (centres undefined) the results were Pf growth 96h 10µM*, SARS PLpro yeast 2% and AMA1-RON2 inh inconclusive.
`CCOc1ccccc1C(=O)NCCCN1CCN(CCCNC(=O)c2ccccc2OCC)CC1` gave Pf growth 96h inconclusive, Pf growth 48h inconclusive, SARS PLpro yeast 1% and AMA1-RON2 inh -7%.
`COC(=O)c1cnn(-c2ccc(C(=O)Nc3ccc(C(C)=O)cc3)cc2)c1N` gave Pf growth 96h inconclusive, Pf growth 48h 5.2µM* and SARS PLpro yeast -6%.
CCC1(c2ccccc2)NC(=O)N(CC(=O)N(C)CC(=O)Nc2c(C)cccc2C)C1=O (centres undefined) was read as Pf growth 96h 35%, Pf growth 48h 3%, SARS PLpro yeast -1% and AMA1-RON2 inh 7%.
Screening CC1CCN(C(=O)C(=O)c2cn(CC(=O)N3CCCCCC3)c3ccccc23)CC1 returned Pf growth 96h inconclusive, Pf growth 48h inconclusive, SARS PLpro yeast -4% and AMA1-RON2 inh 0%.
Cc1nc2ccccn2c1C(=O)NC1CCCc2ccccc21 (centres undefined) was read as Pf growth 96h inconclusive, Pf growth 48h 9.3µM*, SARS PLpro yeast -6% and AMA1-RON2 inh 4%.
Screening CCOc1ccc2[nH]c3c(N4CCC5(CC4)OCCO5)ncnc3c2c1 returned Pf growth 96h 12µM*, Pf growth 48h inconclusive, SARS PLpro yeast 0% and AMA1-RON2 inh -17%.
`CCSc1nnc(NC(=O)NC(CC)(C(F)(F)F)C(F)(F)F)s1` gave Pf growth 96h inconclusive, Pf growth 48h 12µM*, SARS PLpro yeast -10% and AMA1-RON2 inh 0%.
CCOC(=O)c1c(C)[nH]c(C(=O)OCC(=O)N(C)c2c(N)n(Cc3ccccc3)c(=O)[nH]c2=O)c1C was read as Pf growth 96h inconclusive, Pf growth 48h inconclusive, SARS PLpro yeast 12% and AMA1-RON2 inh -6%.
`CC(=O)N1CCc2cc(C(=O)CN3CCCCC3)ccc21` gave Pf growth 96h inconclusive, SARS PLpro yeast -2% and AMA1-RON2 inh -3%.
`Cc1ccc2c(c1)/C(=C/c1ccc(F)cc1)C(=O)N2` gave Pf growth 96h 2%, Pf growth 48h inconclusive, SARS PLpro yeast -9% and AMA1-RON2 inh -10%.
`O=S(=O)(CC(CN1CCCCC1)N1CCCCC1)c1ccc2ccccc2c1` (centres undefined) gave Pf growth 96h 20%, Pf growth 48h 0%, SARS PLpro yeast 0% and AMA1-RON2 inh 14%.
`CC1CCN(C(=O)COC(=O)C2CCN(S(=O)(=O)c3c(Cl)cccc3Cl)CC2)CC1` gave Pf growth 96h 0%, Pf growth 48h 2%, SARS PLpro yeast -1% and AMA1-RON2 inh inconclusive.
O=C(CN1CCc2ccccc2C1)N1CCN(S(=O)(=O)c2ccccc2)CC1 was read as Pf growth 96h -19%, Pf growth 48h -9%, SARS PLpro yeast -1% and AMA1-RON2 inh -3%.
For CCc1nc(N2CCC3(CC2)OCCO3)c2nnn(Cc3ccccc3Cl)c2n1 the results were Pf growth 96h -2%, Pf growth 48h inconclusive, SARS PLpro yeast -13% and AMA1-RON2 inh -22%.
Screening Cc1ccc(S(=O)(=O)N2CCOCC2)cc1NC(=O)COC(=O)c1ccc(Cl)s1 returned SARS PLpro yeast 3% and AMA1-RON2 inh 21%.
N#CCCN(Cc1cccs1)C(=O)c1ccc(Cl)cc1 was read as Pf growth 96h -15%, Pf growth 48h -31%, SARS PLpro yeast -1% and AMA1-RON2 inh 41%.
For Cc1ccc(-c2cccc(CN3CCN(C4CCN(C(C)C)CC4)C(CCO)C3)c2)o1 (centres undefined) the results were Pf growth 96h 35%, Pf growth 48h 10µM*, SARS PLpro yeast 1% and AMA1-RON2 inh 2%.
`CC(=O)Nc1ccc(C(=O)Nc2ccc(S(=O)(=O)NCC3CCCO3)cc2)cc1` (centres undefined) gave Pf growth 96h 0%, Pf growth 48h 13µM*, SARS PLpro yeast -4% and AMA1-RON2 inh 6%.
Screening c1ccc(Sc2cccc3ccccc23)c(CNC2=NCCN2)c1 returned Pf growth 96h 0.93µM*, Pf growth 48h 1.2µM*, SARS PLpro yeast -80% and AMA1-RON2 inh -12%.
